Data from PubChem BioAssay AID2094 (Broad Institute, 2009).
Out of some 300,000 compounds screened, about 1,200 (0.4%) were called active. The sample holds actives, similar compounds and a random draw of the others, so the mix is not that of the screen. Values without a mark were called inactive. Rule as the data show it: active = activity change below about -75% (passing the limit was not always enough); inconclusive = no clear call, values can overlap the other calls.

experiment: modulation of AI-2 quorum-sensing luminescence – JMH597 strain, luminescence/OD600 ratio, primary screen (AID 2094); settings: Vibrio harveyi JMH597 AI-2 luminescence/OD600 ratio, 9 h; at 7.5 µM; stronger effect = lower value; 0 = neutral-control median; strain lacks LuxN and CqsS sensors;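 also: luminescence divided by OD600 gain over 9 h not by final OD600 alone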

Which activity change does the source give for COc1ccc(N2CCN(S(=O)(=O)c3cc(Br)cnc3N)CC2)cc1 here?
Its activity change is 15.8%.

Which activity change does the source give for COc1ccccc1/C=C/C=N/n1c(-c2ccc(Cl)cc2Cl)n[nH]c1=S here?
The activity change was -0.967%.

Which activity change does the source give for CC(C)c1ccc(/C=C/C(=O)NNC(=O)c2cccnc2)cc1 here?
The activity change was 5.1%.

Which activity change does the source give for Cn1nccc1C(=O)N1CCCC(C(=O)c2ccc(Oc3ccccc3)cc2)C1 (stereo unspecified) here?
Its activity change is -2.94%.

For O=C(CCC(=O)c1cccs1)Nc1nc2ccccc2s1, which activity change is on record?
Its activity change is -87.3% (active).

For Cc1cc(C)nc(N/N=C/c2ccncc2)n1, which activity change is on record?
The activity change was 10.7%.

Which activity change does the source give for O=C(NC(=S)NC1CCCCC1)c1ccc(Cl)cc1 here?
Its activity change is 6.82%.

With CN(C)c1ccc(/C=C/C(=O)c2ccc(O)cc2)cc1[N+](=O)[O-] as the molecule, how does the activity change read?
Its activity change is -93% (active).

Which activity change does the source give for CCNc1nc(NC(C)C)nc(OCCOC(=O)c2ccccc2)n1 here?
The activity change was 23.7%.

For Cc1ccc(C2CC2C(=O)NN)cc1 (stereo unspecified), which activity change is on record?
Its activity change is 19.8%.

Which activity change does the source give for Cc1cc(C)c2nc(-c3cccnc3)cc(C(=O)Nc3ccc(S(=O)(=O)Nc4onc(C)c4C)cc3)c2c1 here?
Its activity change is 39.3%.

Which activity change does the source give for CCOc1ccc(-n2c(SCC(=O)Nc3ccc(OC)cc3)nc3sc4c(c3c2=O)CCN(C)C4)cc1 here?
Its activity change is 20.9%.

With CC(=O)c1cccc(OCc2cc(C(=O)NC(C)Cc3cccnc3)no2)c1 (stereo unspecified) as the molecule, how does the activity change read?
Its activity change is -85.8% (active).

For O=S(=O)(Nc1ccccn1)c1ccc(Oc2ccccc2)cc1, which activity change is on record?
The activity change was 21.1%.

With N#CCSc1nc(-c2ccccc2)nc2ccc(F)cc12 as the molecule, how does the activity change read?
Its activity change is 12.5%.

For O=C(c1cc(COc2cccc(C(F)(F)F)c2)on1)N1CCSCC1, which activity change is on record?
The activity change was -30.7%.

With CC(C)(C)c1ccc(CN2C(=O)c3ccccc3S2(=O)=O)cc1 as the molecule, how does the activity change read?
Its activity change is 21.7%.

With Cc1ccc(-c2cc(C(=O)N3CCc4ccccc4C3)no2)cc1 as the molecule, how does the activity change read?
The activity change was 4.44%.

Which activity change does the source give for Cc1cc(CN(C)C(=O)c2cc(COc3ccc(C)c(C)c3)on2)n[nH]1 here?
The activity change was -90.7% (active).

With CC(=O)Nc1ccc(NS(=O)(=O)c2ccc3c(c2)NC(=O)CC(=O)N3)cc1 as the molecule, how does the activity change read?
The activity change was 6.21%.

With CC(C)C(C)NC(=O)COc1ncnc2ccccc12 (stereo unspecified) as the molecule, how does the activity change read?
Its activity change is 19.9%.

With CCc1cccc(NC(=O)CCCN2C(=O)C(c3ccccc3)Oc3cccnc32)c1 (stereo unspecified) as the molecule, how does the activity change read?
Its activity change is 34.6%.

With O=C(Cc1ccc([N+](=O)[O-])cc1)Nc1ccc(C(=O)N2CCOCC2)cc1 as the molecule, how does the activity change read?
Its activity change is 31%.

With COc1cc(NC(=O)c2ccccc2NS(=O)(=O)c2ccc(Cl)s2)cc(OC)c1 as the molecule, how does the activity change read?
The activity change was 26.9%.

With CN(C)S(=O)(=O)c1ccc(Oc2ccc(S(=O)(=O)N(C)C)cc2)cc1 as the molecule, how does the activity change read?
The activity change was -86.2% (active).

With CC(=O)c1ccc2c(c1)OCCOCCOc1ccc(C(C)=O)cc1OCCOCCO2 as the molecule, how does the activity change read?
The activity change was 17.9%.

For O=C(O)c1ccc(S(=O)(=O)N2CCC(Cc3ccccc3)CC2)cc1, which activity change is on record?
Its activity change is 38.4%.

With O=C(OCc1cn(-c2ccc(Cl)c(Cl)c2)nn1)c1ccccc1Cl as the molecule, how does the activity change read?
Its activity change is -28.4%.

For O=C(Nc1ccc(F)c(Cl)c1)C1CCN(S(=O)(=O)c2cccnc2)CC1, which activity change is on record?
The activity change was -93.8% (active).

Which activity change does the source give for Cc1ccc(NC(=O)C2CCN(S(=O)(=O)c3ccc4c(c3)NC(=O)CO4)CC2)cc1C here?
The activity change was -2.55%.

Which activity change does the source give for CC12CCC(=O)N1C(C(=O)NCCN1C(=O)S/C(=C\c3ccccc3F)C1=O)CS2 (stereo unspecified) here?
Its activity change is 17%.

With CCCc1cc(=O)oc2c(C)c(OC(C)C(=O)NCC(O)c3ccccc3)ccc12 (stereo unspecified) as the molecule, how does the activity change read?
The activity change was 23.7%.

For COc1cccc(C(=O)NC(=O)Nc2nc(C)cc(C(F)(F)F)n2)c1, which activity change is on record?
Its activity change is 11%.

For COc1cccc(NC(=O)COc2cc(C)cc3oc(=O)cc(C)c23)c1, which activity change is on record?
Its activity change is 15.1%.

With COc1ccc(-c2nn(-c3ccccc3)cc2/C=C\C(=O)Nc2ccc(C(=O)O)cc2)cc1 as the molecule, how does the activity change read?
Its activity change is 21.3%.

Which activity change does the source give for CC(=O)c1nn(-c2ccc(C)cc2)cc1C(=O)c1cccc(Br)c1 here?
Its activity change is 14.3%.

With Cc1ccc(N2CCN(S(=O)(=O)N(C)C)CC2)cc1Cl as the molecule, how does the activity change read?
The activity change was 10.7%.

For O=C(NCc1cccc(CNC(=O)Nc2cccc(O)c2)c1)Nc1cccc(O)c1, which activity change is on record?
The activity change was 3.61%.

Which activity change does the source give for C/C=C/C(=O)OCc1csc(CC(=O)Nc2ccccc2C)n1 here?
Its activity change is 48.5%.

For O=C(/C=C/Sc1ncn[nH]1)c1ccc(Cl)cc1, which activity change is on record?
The activity change was -91.7% (active).

With CC(=O)N(CC(O)CO)c1c(I)c(C(=O)NCC(O)CO)c(I)c(C(=O)NCC(O)CO)c1I (stereo unspecified) as the molecule, how does the activity change read?
Its activity change is 14.8%.

For COc1ccc(C(=O)NC(=S)NNC(=O)c2c(-c3ccccc3)noc2C)cc1, which activity change is on record?
The activity change was 26.1%.

With Nc1c(-c2ccccc2)nnn1Cc1ccccc1 as the molecule, how does the activity change read?
The activity change was -76.6% (active).

Which activity change does the source give for CCN1C(=NCCc2cccnc2)N[C@@H](c2ccccc2)C(C(=O)OC)=C1C here?
Its activity change is 8.09%.

Which activity change does the source give for Cc1csc(OCC(=O)Nc2ccc(C)c(C)c2)n1 here?
Its activity change is 15.5%.

For CCOC(=O)N1CCN(S(=O)(=O)c2ccc(Br)cc2)CC1, which activity change is on record?
Its activity change is 14.3%.

With CCC(C)N(C(=O)COC(=O)C1C(C(=O)OC)=C(C)NC(C)=C1C(=O)OC)C1CCS(=O)(=O)C1 (stereo unspecified) as the molecule, how does the activity change read?
Its activity change is 18.1%.

Which activity change does the source give for S=C(NCc1ccc(Cl)cc1)NC12CC3CC(CC(C3)C1)C2 here?
Its activity change is -20.7%.

Which activity change does the source give for Cc1cccc(C)c1N1CCN(S(=O)(=O)N2CCOCC2)CC1 here?
Its activity change is 0.226%.

Which activity change does the source give for COc1ccc(/C(N)=N/OC(=O)Cc2ccccc2)cc1 here?
The activity change was -87.5% (active).

Which activity change does the source give for O=C(c1cc(-c2ccc(O)cc2)on1)N1CCOCC1 here?
Its activity change is 2.48%.

Which activity change does the source give for Cc1cccc(CCNS(=O)(=O)c2ccc3c(c2)NC(=O)CO3)c1 here?
Its activity change is -59.5%.

For O=C(Cn1cnc2ccccc2c1=O)Nc1cccc(S(=O)(=O)N2CCCCC2)c1, which activity change is on record?
Its activity change is -81.4% (active).

Which activity change does the source give for Cn1c(N)c(C(=O)COC(=O)C23CC4CC(CC(C4)C2)C3)c(=O)n(C)c1=O here?
The activity change was 12.7%.

Which activity change does the source give for CCCCCc1ccc(-c2cn(Cc3ccc4ccccc4c3)nn2)cc1 here?
The activity change was 6.86%.

For CCN(C(=O)COC(=O)C1CCN(S(=O)(=O)c2ccc(C)c(C)c2)CC1)C1CCS(=O)(=O)C1 (stereo unspecified), which activity change is on record?
The activity change was -3.07%.

For CN(Cc1cnccn1)C(=O)c1cc(COc2cccc(C(F)(F)F)c2)on1, which activity change is on record?
Its activity change is -92.5% (active).

Which activity change does the source give for CCCCCCC(O)(CCN1CCCCC1)c1ccccc1 (stereo unspecified) here?
Its activity change is 20%.

Which activity change does the source give for CN(C)c1ccc(/C=C/C(=O)c2ccc(C(C)(C)C)cc2)cc1[N+](=O)[O-] here?
The activity change was 19.9%.

For COc1cccc(NC(=O)NCc2ccc(F)cc2)c1, which activity change is on record?
Its activity change is -88.7% (active).

For O=S(=O)(Nc1ccccn1)c1cccc(S(=O)(=O)c2ccc(Cl)cc2)c1, which activity change is on record?
Its activity change is 3.88%.
